Experimental findings from PubChem BioAssay (NCI) are described below.

The panel holds about 83,000 compounds, 20% with a hit somewhere; the sample as a whole holds those more often.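 Step 1: grow cells in 96-well plates. Step 2: add test compound at a single concentration. Step 3: incubate 48 h. Step 4: record percent growth.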 A number with no mark means an inactive call. The source made the active and inactive calls. The calls were made as follows: active = growth percent below 10; inactive = the rest.

What all share (assay): NCI-60 one-dose screen, 48 h (100 = growth as untreated, 0 = no growth, -100 = all killed)
One experiment has as its system SK-MEL-2 melanoma. The following applies: 10 µM unless noted.
The test system of a further experiment is EKVX NSCLC. The settings on record: 10 µM unless noted.
In another experiment the test system is SN12C renal. The following applies: 10 µM unless noted.
In another experiment the test system is UO-31 renal. The settings on record: 10 µM unless noted.
In another experiment the test system is TK-10 renal. The following applies: 10 µM unless noted.
The subject of another experiment is ACHN renal. The following applies: 10 µM unless noted.
A further experiment deals with CAKI-1 renal. The following applies: 10 µM unless noted.
Another experiment concerns A498 renal. The following applies: 10 µM unless noted.
A further experiment has as its system CCRF-CEM leukemia. The following applies: 10 µM unless noted.
A further experiment concerns MOLT-4 leukemia. The following applies: 10 µM unless noted.
For another experiment, the system named is SR leukemia. The following applies: 10 µM unless noted.
The subject of a further experiment is RPMI-8226 leukemia. The settings on record: 10 µM unless noted.
The next experiment has as its system OVCAR-8 ovarian. The following applies: 10 µM unless noted.
The subject of the next experiment is OVCAR-5 ovarian. The settings on record: 10 µM unless noted.
The next experiment deals with OVCAR-4 ovarian. The following applies: 10 µM.
Another experiment has as its system SK-OV-3 ovarian. The settings on record: 10 µM unless noted.
Another experiment relates to IGROV1 ovarian. The settings on record: 10 µM unless noted.
Another experiment has as its system OVCAR-3 ovarian. The following applies: 10 µM unless noted.
The next experiment deals with NCI/ADR-RES ovarian. The following applies: 10 µM unless noted.
The next experiment deals with HS 578T breast. The settings on record: 10 µM unless noted.

On to `COc1cc2c(cc1OCCCN1CCN(CCCOc3cc4c(cc3OC)C(=O)N3C[C@H](F)C[C@H]3C=N4)CC1)N=C[C@@H]1C[C@@H](F)CN1C2=O`, for which the growth in the experiment with SK-MEL-2 melanoma was -20.5% (active); with EKVX NSCLC it was -34.3% (active); in the experiment with SN12C renal, 25.7%; in the experiment on UO-31 renal it was 11.8%; with TK-10 renal, -52.5% (active); in the experiment on ACHN renal, 7.96% (active). Moreover, the growth in the experiment with CAKI-1 renal was 16.9%; with A498 renal it was -55% (active); in the experiment on CCRF-CEM leukemia it was -28.1% (active); in the experiment with MOLT-4 leukemia, -16.7% (active); in the experiment on SR leukemia, -23.4% (active); with RPMI-8226 leukemia, -3.68% (active). Moreover, the growth in the experiment with OVCAR-8 ovarian was 24.4%; in the experiment on OVCAR-5 ovarian it was 9.91% (active); in the experiment on OVCAR-4 ovarian it was 1.26% (active); in the experiment with SK-OV-3 ovarian, 36.1%; in the experiment on IGROV1 ovarian it was 12.4%; in the experiment with OVCAR-3 ovarian, 5.75% (active). Besides, the growth in the experiment on NCI/ADR-RES ovarian was 63.6%.
As for `O=C(CCNCc1ccccc1)c1ccccc1`, the growth is 108% in the experiment with SK-MEL-2 melanoma; 104% with EKVX NSCLC; 109% with SN12C renal; 95.9% in the experiment with UO-31 renal; 113% in the experiment with TK-10 renal; 107% in the experiment with ACHN renal. Besides, the growth in the experiment with CAKI-1 renal is 100%; in the experiment with A498 renal, 112%; with CCRF-CEM leukemia, 116%; with MOLT-4 leukemia it was 109%; in the experiment on SR leukemia, 109%; with RPMI-8226 leukemia, 105%. In addition, the growth was 112% in the experiment with OVCAR-8 ovarian; 103% in the experiment on OVCAR-5 ovarian; 119% in the experiment on OVCAR-4 ovarian; 109% in the experiment with SK-OV-3 ovarian; 114% in the experiment with IGROV1 ovarian; 102% in the experiment on OVCAR-3 ovarian. For the same compound, the growth with HS 578T breast is 110%; in the experiment with NCI/ADR-RES ovarian, 105%.
As for `COc1ccc(C(=O)CSc2nnc(-c3cc(-c4ccccc4)nc4ccccc34)o2)cc1`, the growth in the experiment with SK-MEL-2 melanoma is 129%; in the experiment with EKVX NSCLC it was 109%; in the experiment on SN12C renal, 97.3%; with UO-31 renal, 96%; in the experiment with TK-10 renal it was 116%; in the experiment on ACHN renal, 108%. Also, the growth was 95.7% in the experiment with CAKI-1 renal; 100% in the experiment with A498 renal; 112% with CCRF-CEM leukemia; 120% with MOLT-4 leukemia; 96.3% in the experiment with SR leukemia; 121% with RPMI-8226 leukemia. Besides, the growth in the experiment with OVCAR-8 ovarian was 103%; in the experiment on OVCAR-5 ovarian, 105%; with OVCAR-4 ovarian, 107%; in the experiment on SK-OV-3 ovarian, 119%; in the experiment on IGROV1 ovarian, 102%; with OVCAR-3 ovarian it was 109%. The growth in the experiment with NCI/ADR-RES ovarian was 103%.
Consider `COc1ccc(C(C(=O)O)c2ccc(OC)cc2)cc1`, for which the growth is 111% in the experiment on SK-MEL-2 melanoma; 106% in the experiment on EKVX NSCLC; 121% with SN12C renal; 108% in the experiment on UO-31 renal; 114% in the experiment with TK-10 renal; 109% in the experiment with ACHN renal. Further, the growth was 112% in the experiment on CAKI-1 renal; 86.7% in the experiment on A498 renal; 100% with CCRF-CEM leukemia; 104% in the experiment on MOLT-4 leukemia; 106% in the experiment with SR leukemia; 111% with RPMI-8226 leukemia. In addition, the growth with OVCAR-8 ovarian was 113%; in the experiment with OVCAR-5 ovarian it was 108%; in the experiment on OVCAR-4 ovarian, 103%; in the experiment on SK-OV-3 ovarian it was 116%; in the experiment with IGROV1 ovarian it was 118%; with OVCAR-3 ovarian it was 101%. The growth with NCI/ADR-RES ovarian is 117%.
For `O=C(OCc1ccc2c(Cl)cc(Cl)c(O)c2n1)N1CCN(C(=O)c2cc3cc(F)ccc3[nH]2)CC1`, the growth in the experiment on SK-MEL-2 melanoma is 22.9%; with EKVX NSCLC, 94.5%; in the experiment with SN12C renal, 30.1%; in the experiment with UO-31 renal, 33.4%; in the experiment with TK-10 renal it was 63.7%; in the experiment on ACHN renal, 26.7%. Also, the growth in the experiment on CAKI-1 renal is 14.8%; in the experiment on A498 renal, -13.1% (active); with CCRF-CEM leukemia it was 13.4%; in the experiment with MOLT-4 leukemia, 17.3%; with SR leukemia, 16.7%; with RPMI-8226 leukemia, 21.4%. The growth in the experiment with OVCAR-8 ovarian was 7.64% (active); in the experiment on OVCAR-5 ovarian it was 40.7%; in the experiment with OVCAR-4 ovarian it was 40%; in the experiment with SK-OV-3 ovarian it was 19.3%; in the experiment on IGROV1 ovarian, 11.2%; in the experiment with OVCAR-3 ovarian, -44.1% (active). Also, in the experiment on NCI/ADR-RES ovarian, the growth is 2.35% (active).
In the case of `O=C(O)c1cn(C2CC2)c2cc(N3CCN(Cc4cc(Cl)ccc4O)CC3)c(F)cc2c1=O`, the growth was 88% with SK-MEL-2 melanoma; 65.1% in the experiment on EKVX NSCLC; 65.3% with SN12C renal; 40.7% with UO-31 renal; 81% in the experiment with TK-10 renal; 44.3% in the experiment on ACHN renal. Moreover, the growth with CAKI-1 renal was 46.7%; in the experiment with A498 renal it was 94%; with CCRF-CEM leukemia it was 45.9%; with MOLT-4 leukemia, 74.1%; in the experiment on SR leukemia it was 0.849% (active); in the experiment with RPMI-8226 leukemia it was 41.8%. The growth in the experiment with OVCAR-8 ovarian was 58.2%; in the experiment with OVCAR-5 ovarian, 89.4%; with OVCAR-4 ovarian it was 72.3%; in the experiment with SK-OV-3 ovarian it was 71%; with IGROV1 ovarian, 44.8%; in the experiment with OVCAR-3 ovarian, 81.2%. The growth in the experiment with HS 578T breast was 74.1%; in the experiment on NCI/ADR-RES ovarian it was 72.7%.
As for `CC(=O)Nc1ccc(C=Nc2ccc3ccccc3c2)cc1`, the growth in the experiment with SK-MEL-2 melanoma is 121%; with EKVX NSCLC, 116%; in the experiment with SN12C renal, 99%; with UO-31 renal, 98.5%; with TK-10 renal, 106%; in the experiment with ACHN renal it was 118%. Besides, the growth with CAKI-1 renal was 47.4%; with A498 renal, 108%; with CCRF-CEM leukemia it was 93%; in the experiment with MOLT-4 leukemia, 100%; in the experiment on SR leukemia, 104%; with RPMI-8226 leukemia, 101%. Besides, the growth was 108% in the experiment with OVCAR-8 ovarian; 117% in the experiment on OVCAR-5 ovarian; 108% in the experiment on OVCAR-4 ovarian; 109% in the experiment with SK-OV-3 ovarian; 105% in the experiment on IGROV1 ovarian; 122% with OVCAR-3 ovarian. Further, in the experiment with NCI/ADR-RES ovarian, the growth was 115%.
